From the supplement of paper PMC7530171
Where “and” joins values, the source holds several entries; their conditions need not be identical. Equal entries are not always repeated. Structures can show the parent of a compound that is named as a salt. ± gives the standard deviation.

Tests used:
[1] = system: THP-1; assay: THP-1 cell loss relative to DMSO control; higher = more host cell loss (toxicity); extreme values may be limits of the assay; settings: 10 µM; 4 days; infection: M. tuberculosis H37Rv
Experimental: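 OICR kinase inhibitor library screened in duplicate at 10 uM against M. tuberculosis-infected THP-1 macrophages, 4 days at 37 C. THP-1 cell loss (cytotoxicity or loss of adherence) was quantified from Hoechst-stained nuclei counts by high-content imaging and normalised to the 1% DMSO control; 100 = complete loss of host cells.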

[2] = system: THP-1 macrophages infected with Mycobacterium tuberculosis H37Rv; assay: intracellular M.tb growth inhibition relative to DMSO (0) and 4 uM bedaquiline (100); higher = stronger inhibition of intracellular bacterial growth; settings: 10 µM; 4 days
Experimental: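 OICR kinase inhibitor library screened in duplicate at 10 uM against THP-1 macrophages (PMA-differentiated) infected with M. tuberculosis H37Rv-pTEC27 (tdTomato RFP), 4 days at 37 C. Rows with complete host cell loss (placeholder inhibition 0, cell loss 100) were removed.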

| Compound | THP-1 cell loss [1] | intracellular M.tb growth inhibition [2] [%] |
| --- | --- | --- |
| COc1cc2ncnc(Nc3cccc(Br)c3)c2cc1OC | 72.7 ± 4% | -64 ± 39 |
| Oc1ccc(-c2nc(-c3ccc(F)cc3)c(-c3ccncc3)[nH]2)cc1 | 8.45 ± 0.56% | – |
| O=C(NC1CCNCC1)c1n[nH]cc1NC(=O)c1c(Cl)cccc1Cl | 90.2 ± 14% | 29.6 ± 42 |
| Cc1ccc2nc(NCCN)c3ncc(C)n3c2c1 | 100% | – |
| O=S(=O)(c1cccc2c(Cl)cccc12)N1CCCNCC1 [ML 9 hydrochloride] | 31.1 ± 21% | -14 ± 4.8 |
| Nc1ncnc(Nc2ccc(OCc3ccccc3)c(Cl)c2)c1/C=N/OCCN1CCOCC1 | 38.7 ± 4.5% | 55.9 ± 12 |
| CC(=O)c1ccc(N2CCOCC2)cc1O | 16.46 ± 0.081% | -148 ± 170 |
| O=C1Cc2c([nH]c3ccc(Br)cc23)-c2ccccc2N1 [Kenpaullone] | 100% | – |
| CCCCCCCC(=O)OCCOC(=O)CCCCCCC [Dioctanoylglycol] | 4.61 ± 6.5% | – |
| C=CC(=O)Nc1cccc(Oc2nc(Nc3ccc(N4CCN(C)CC4)cc3OC)ncc2Cl)c1 | 42.4 ± 7.4% | -39 ± 120 |
| Cc1ccc(NC(=O)c2ccc(CN3CCN(C)CC3)cc2)cc1Nc1nccc(-c2cccnc2)n1 [Imatinib Mesylate] | 9.14 ± 13% | 54.9 ± 5 |
| Cc1cc(C(C)Nc2ccccc2)c2nc(N3CCOCC3)cc(=O)n2c1 (stereo not given) | 10.5 ± 5.8% | – |
| CC1(C)CNc2cc(NC(=O)c3cccnc3NCc3ccncc3)ccc21 [Motesanib diphosphate salt] | 4.91 ± 6.9% | – |
| CCn1c(-c2nonc2N)nc2c(C#CC(C)(C)O)ncc(OC[C@H]3CCCNC3)c21 | 15.8 ± 3.6% | -124 ± 170 |
| Cc1cccc(-c2nn(C(=S)Nc3ccccc3)cc2-c2ccnc3ccccc23)n1 | 2.37 ± 3.4% | 17.7 ± 18 |
| CC[C@H](CO)Nc1nc(NCc2ccccc2)c2ncn(C(C)C)c2n1 [Roscovitine] | 53.5 ± 2.5% | -23.1 ± 47 |
| CO[C@H]1C[C@@H]2CC[C@@H](C)[C@@](O)(O2)C(=O)C(=O)N2CCCC[C@H]2C(=O)O[C@H]([C@H](C)C[C@@H]2CC[C@@H](OCCO)[C@H](OC)C2)CC(=O)[C@H](C)/C=C(\C)[C@@H](O)[C@@H](OC)C(=O)[C@H](C)C[C@H](C)/C=C/C=C/C=C/1C [Everolimus] | 22 ± 0.045% | 3.03 ± 13 |
| N#C/C(=C\c1ccc(O)c(O)c1)C(=O)Nc1ccccc1 | 9.72 ± 2.5% | -35.4 ± 5.2 |
| Fc1ccc(-c2nc3n(c2-c2ccncc2)CCS3)cc1 | 7.21% and 5.2% | – |
| Cc1[nH]c(/C=C2\C(=O)Nc3ccccc32)c(C)c1CCC(=O)O | 5 ± 7.1% | – |
| CO[C@H]1C[C@@H]2CC[C@@H](C)[C@@](O)(O2)C(=O)C(=O)N2CCCC[C@H]2C(=O)O[C@H]([C@H](C)C[C@@H]2CC[C@@H](O)[C@H](OC)C2)CC(=O)[C@H](C)/C=C(\C)[C@@H](O)[C@@H](OC)C(=O)[C@H](C)C[C@H](C)/C=C/C=C/C=C/1C [Rapamycin] | 33.4 ± 6.3% | 15.9 ± 11 |
| CCN(CC)CCNC(=O)c1ccc2nc(-c3ccccc3)c(-c3ccc(CN4CCC(n5c(=O)[nH]c6ccccc65)CC4)cc3)nc2c1 [Merck-22-6] | 100% | – |
